Only some compounds are listed: those with a hit (about 0.67% of all), similar ones and a draw of the others.
GC-A act – GC-A (human) enzyme activation; P16066; HEK293 GC-A cells, cGMP TR-FRET, EC30 ANP; 0% at EC30 ANP, 100% saturating ANP; activation, % at 10 µM; 0.14% of 370,000 active; in the data active = activation above about 40%
Rin1-Abl PPI inh – human Rin1-Abl interaction inhibition | TR-FRET Rin1/Abl binding, biochemical | P00519+Q13671 | 0.4% of 360,000 active | AID 588664 | inhibition, % at 7.35 µM; in the data active = inhibition above about 5%, passing the limit was not always enough
Target sequence (P00519 whole entry, looked up): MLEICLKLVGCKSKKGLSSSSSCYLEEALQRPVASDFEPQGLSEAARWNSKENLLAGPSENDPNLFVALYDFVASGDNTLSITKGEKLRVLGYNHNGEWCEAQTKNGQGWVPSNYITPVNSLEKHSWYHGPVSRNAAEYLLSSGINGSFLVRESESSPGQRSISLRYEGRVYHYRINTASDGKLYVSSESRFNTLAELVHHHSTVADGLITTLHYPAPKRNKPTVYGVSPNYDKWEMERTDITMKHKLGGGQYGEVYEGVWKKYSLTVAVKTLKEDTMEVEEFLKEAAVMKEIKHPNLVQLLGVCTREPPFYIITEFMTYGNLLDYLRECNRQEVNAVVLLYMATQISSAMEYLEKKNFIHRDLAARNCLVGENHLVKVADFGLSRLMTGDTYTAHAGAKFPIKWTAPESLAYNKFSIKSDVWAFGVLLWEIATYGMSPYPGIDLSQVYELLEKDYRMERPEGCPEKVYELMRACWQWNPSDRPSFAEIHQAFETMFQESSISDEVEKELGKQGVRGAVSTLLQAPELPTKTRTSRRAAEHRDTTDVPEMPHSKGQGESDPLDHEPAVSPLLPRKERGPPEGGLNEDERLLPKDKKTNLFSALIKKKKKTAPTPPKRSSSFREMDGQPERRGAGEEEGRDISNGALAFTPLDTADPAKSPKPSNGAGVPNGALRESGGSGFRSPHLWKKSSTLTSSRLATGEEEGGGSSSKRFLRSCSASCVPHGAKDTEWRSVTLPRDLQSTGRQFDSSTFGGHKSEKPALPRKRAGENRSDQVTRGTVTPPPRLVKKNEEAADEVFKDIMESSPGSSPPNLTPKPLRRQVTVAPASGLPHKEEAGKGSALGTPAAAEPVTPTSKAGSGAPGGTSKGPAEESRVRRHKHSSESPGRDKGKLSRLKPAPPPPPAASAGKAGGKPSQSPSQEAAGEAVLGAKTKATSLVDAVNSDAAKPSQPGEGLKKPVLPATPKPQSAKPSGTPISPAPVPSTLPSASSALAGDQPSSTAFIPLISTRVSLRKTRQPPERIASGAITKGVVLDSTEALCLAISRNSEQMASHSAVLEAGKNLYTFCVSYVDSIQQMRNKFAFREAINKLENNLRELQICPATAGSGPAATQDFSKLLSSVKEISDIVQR
Target sequence (Q13671 whole entry, looked up): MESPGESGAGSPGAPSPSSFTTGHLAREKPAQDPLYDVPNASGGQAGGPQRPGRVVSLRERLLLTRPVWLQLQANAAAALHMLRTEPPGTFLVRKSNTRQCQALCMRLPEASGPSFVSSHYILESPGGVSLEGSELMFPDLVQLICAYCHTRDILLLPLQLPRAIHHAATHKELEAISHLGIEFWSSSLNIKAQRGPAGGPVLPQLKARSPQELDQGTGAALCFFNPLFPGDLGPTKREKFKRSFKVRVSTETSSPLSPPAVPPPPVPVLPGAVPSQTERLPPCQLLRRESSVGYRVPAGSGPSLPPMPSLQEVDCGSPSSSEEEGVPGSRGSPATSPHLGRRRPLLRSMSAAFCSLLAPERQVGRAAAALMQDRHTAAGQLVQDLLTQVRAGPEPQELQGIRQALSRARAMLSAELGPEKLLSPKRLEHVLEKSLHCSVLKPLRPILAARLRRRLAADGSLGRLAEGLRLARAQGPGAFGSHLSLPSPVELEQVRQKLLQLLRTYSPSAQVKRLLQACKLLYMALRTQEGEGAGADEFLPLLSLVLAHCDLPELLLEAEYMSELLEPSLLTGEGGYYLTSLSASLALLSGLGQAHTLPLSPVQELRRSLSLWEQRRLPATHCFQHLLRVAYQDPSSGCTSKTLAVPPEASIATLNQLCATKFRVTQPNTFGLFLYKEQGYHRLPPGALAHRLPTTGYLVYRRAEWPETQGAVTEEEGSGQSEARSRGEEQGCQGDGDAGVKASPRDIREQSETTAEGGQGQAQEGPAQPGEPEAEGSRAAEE
CaV13 ICDI inh – Primary screen for inhibitors of IQ motif and Ca2+-dependent inactivation inhibitor domain binding in CACNA1D, Förster resonance energy transfer in living cells, … | inhibition, % at 12.3 µM | HEK cells, CFP/YFP FRET ICDI-IQ, plate reader, 10 min; percent FRET-ratio fall versus neutral wells | 0.098% of 340,000 active;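 active = mean replicate inhibition of at least 30% and at least 1% of replicates passing that level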;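 also: 0% = median of the neutral control wells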
NPR2 activator – GC-B (human) receptor activation; P20594; HEK293-GC-B cells, CNP EC30, cGMP TR-FRET; 0% at EC30 CNP, 100% saturating CNP; activation, % at 10 µM; 0.11% of 370,000 active; AID 1920062;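 active = activation at 10 µM reaching about 35% in either raw or pattern-adjusted values, limit read from the data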
* marks the source's active call; other numbers are inactive results; nt = not tested or not shown; + = active, no number.

SMILES	GC-A act	Rin1-Abl PPI inh	CaV13 ICDI inh	NPR2 activator
COc1ccc2nc(N3CCCCC3)c(/C=C3\SC(=S)NC3=O)cc2c1	5.4	6.6*	-5.3	-5.0
CC(=O)N1C[C@@H](c2c[nH]c3ccccc23)C=C[C@H]1C(=O)NS(=O)(=O)c1ccc(C)cc1	-3.9	nt	nt	6.0
NC(=O)C1(Nc2ccc(-c3ccc(Cl)cc3)cc2)CCCC1	58.1*	0.7	-3.7	-9.3
O=C1NC(=O)C2(N1)C(=O)c1cccc3cccc2c13 (stereo not drawn)	2.6	-5.8	-17.9	-1.0
CC(C)C[C@H](NC1(C(=O)NCCc2c[nH]c3ccccc23)CCC1)C(=O)NCCCc1ccccc1	1.2	nt	nt	-10.7
CCOC(=O)CSc1nnc(-c2ccccc2)o1	-0.8	6.3	nt	0.9
Cc1ccc(Cn2cc(C(=O)c3ccc(F)cc3)c(=O)c3cc4c(cc32)OCCO4)cc1	28.3	-0.2	-2.0	37.5*
COc1ccc(-c2nn(-c3ccccc3)cc2/C=N/O)cc1OC	5.6	1.3	-18.4	0.6
O=C(Cn1ncc2c3ccccc3n(Cc3ccccc3F)c2c1=O)NCC1CCCO1 (stereo not drawn)	31.0	0.1	-2.6	36.0*
Cn1c(=N)c(S(=O)(=O)c2ccccc2)cc2c(=O)n3ccccc3nc21	10.2	-10.0	34.5*	-4.2
Cc1cccn2c(=O)c(/C=C(\C#N)C(=O)NC3CCS(=O)(=O)C3)c(N3CCC(C(N)=O)CC3)nc12 (stereo not drawn)	4.8	-3.0	+	-1.3
O=C(NCCc1nc2ccccc2n1CCOc1cc(F)ccc1F)C1CCCCC1	3.5	nt	nt	1.4
COC(=O)[C@]12C[C@H](CC(=O)NCC34CC5CC(CC(C5)C3)C4)C(=O)N(Cc3ccco3)C1=C[C@H](COCc1ccccc1)O[C@@H]2C	0.4	nt	nt	4.1
Clc1cccc(CN2CCN(Cc3nc(CCc4ccccc4)no3)CC2)c1	-3.0	1.4	+	-2.7
CC(C)Cc1nc(N2CCN(C(=O)c3ccco3)CC2)c(C#N)c2c1CCCC2	-2.4	-1.2	-2.5	118.9*
COC(=O)[C@H](CC(C)C)N(CCCc1cn(Cc2ccc(C)cc2)nn1)S(=O)(=O)c1ccccc1Br	-3.9	nt	nt	10.3
COc1cc2cccc(OC)c(=O)c2c(O)c1OC	-3.6	-4.3	-20.2	-3.7
COc1ccc2c(c1)N[C@@](CCNC=O)(c1[nH]c3ccccc3c1CCNC=O)C2=O	-3.7	nt	nt	-10.1
Cc1ccc(-c2nc3ccc(Cl)cn3c2Cc2cccc(F)c2)cc1	11.7	2.3	-5.1	15.0
Cc1ccc(S(=O)(=O)CCC(=O)c2ccc(F)cc2)cc1	71.0*	3.0	-5.7	-3.1
Cc1cccc(OCc2nnc(SCC(=O)OC3CCCCC3)o2)c1	60.0*	3.5	-4.8	-1.8
Cc1cccc(NC(=O)n2ccc3ccc(-c4ccc5cc[nH]c5c4)cc32)c1	-10.6	nt	nt	-0.4
COc1ccc(C(=O)CCS(=O)(=O)c2ccc(F)cc2)cc1OC	-0.8	0.0	-10.4	-0.5
CCN1C=C(C(=O)OC)C(c2cccc(OC)c2OC)C(C(=O)OC)=C1	0.3	-0.8	+	-1.1
CC(=O)Oc1cc2cccc(OC(C)=O)c(=O)c2c(OC(C)=O)c1OC(C)=O	nt	22.9*	nt	nt
SMILES	GC-A act	Rin1-Abl PPI inh	CaV13 ICDI inh	NPR2 activator
Cc1ccc(Cc2c(-c3ccc(C)cc3)nc3ccc(Cl)cn23)cc1	30.2	1.1	-10.2	36.5*
C=CCNC(=S)N/N=C/c1cn(-c2ccccc2)nc1-c1ccc(OC)cc1	34.7	1.8	-4.7	42.1*
O=C(COC(=O)c1cnc(Cl)c(Cl)c1)c1ccc(F)cc1	52.5*	-2.4	-5.5	-2.0
COc1cc(OC)cc(C(=O)NC(=S)Nc2cccnc2)c1	0.0	0.7	nt	-7.9
C=C1C(=O)[C@]23C[C@H]1CC[C@H]2[C@]1(C)CCC[C@@](C)(C(=O)OC)[C@H]1C[C@@H]3O	18.7	nt	nt	38.0*
COC(=O)COc1ccc2c(-c3ccc(OC)cc3)cc(=O)oc2c1	60.9*	2.9	-0.5	22.5
CCCOC(=O)CSc1nnc(-c2ccc(Cl)cc2Cl)o1	63.0*	-7.3	-7.5	-3.9
CN(C)c1ncc(C2=C(Cl)C(=O)C(N3CCCC3)=C(Cl)C2=O)s1	19.6	10.6*	-7.0	0.3
Cc1ccc(S(=O)(=O)Nc2ccc(Nc3ccccc3)cc2)cc1	1.8	-3.5	68.5*	-2.9
COc1cc(/C=C(\C#N)C(=O)NC(C)C)cc(Cl)c1O	-5.4	0.7	48.0*	-5.0
CC(C)N1CCc2c(sc(NC(=O)C3CCCCC3)c2C(N)=O)C1	1.0	-2.3	-4.6	0.3
